Assay outcomes: PubChem, National Center for Advancing Translational Sciences (NCATS)
ELG1 repair inh = ELG1-dependent DNA repair inhibition. HEK293T ELG1-luciferase reporter, luminescence, 16 h; DNA damage induced by 5-fluorouridine. Potency, µM (series often up to 46.1 µM), for inactives: top-dose activity change, negative = inhibition, usual class: inhibitors. 330,000 compounds, 2.3% hits. AID 504467; further: potency means the concentration at half of the fitted maximal effect; nearly all actives have a fitted effect of over 55% in size
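Quantitative HTS, concentration-response format. 2,000 cells/well co-treated with 5-fluorouridine and compound, 16 hr in 5% CO2 at 37 °C; ONE-Glo luminescence read after 30 min.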
IL-1B inflam inh = inhibitors of inflammasome signaling (IL-1 beta secretion) | THP-1 LPS/ATP IL-1B secretion, AlphaLISA, 16 h; hits give low values | activity change, % at 57.5 µM | 360,000 compounds, 4.7% hits; in the data active means activity change below about -50%; inconclusive means mostly about -30% to -49%
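Secreted IL-1B measured by AlphaLISA bead assay after 16 h compound exposure of THP-1 cells; compounds (final up to 57.5 uM) added 1 h before LPS (250 ng/mL) and ATP (1.25 mM) stimulation; lower signal means less secretion.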
HT1080 IDH1KD tx = toxicity to HT-1080 IDH1 knockdown cells (counter line); HT-1080 IDH1 knockdown viability, ATP luminescence, 48 h; Potency, µM (series often up to 46.1 µM), for the others: at the highest dose activity, negative = toxicity, usual class: cytotoxic; 360,000 compounds, 2% hits;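 further: potency means the concentration at half of the fitted maximal effect; 0% = DMSO wells and -100% = cell-free medium wells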
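In this qHTS, HT-1080 cells depleted of IDH1 are exposed for 48 h at 37 °C to compound titrations. Toxicity is scored from CellTiter-Glo luminescence, with DMSO as full viability and medium alone as none.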
HT1080NT lethal = kills 2HG-producing HT-1080-NT fibrosarcoma cells; HT-1080-NT fibrosarcoma viability, CellTiter-Glo ATP luminescence, 48 h; Potency, µM (series often up to 46.1 µM), inactives show at the highest dose activity, negative = less viability, most hits filed as cytotoxic; 360,000 compounds, 1.6% hits; AID 686970;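 further: NT is the 2HG producing partner of a matched IDH1 knockdown line; potency means the concentration at half of the fitted maximal effect; 0% = DMSO-treated cells and -100% = media-only wells without cells; nearly all actives have a fitted effect of over 55% in size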
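Viability by CellTiter-Glo luminescence after 48 h compound exposure at 37C of HT-1080-NT cells (750/well, RPMI, 5% FBS). % activity scaled between DMSO wells and medium-only wells, then curve-fitted and categorized by curve class.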
DT40 TDP1 CPT = DT40-hTDP1 cell growth loss with CPT | chicken DT40 Tdp1-/-;hTDP1 cells + 20 nM CPT, ATP luminescence, 48 h | Potency, µM (highest dose often 46.2 µM), for the others: at the top dose activity change, negative = growth inhibition, usual class: inhibitors | 420,000 compounds, 12% hits | AID 686979; further: potency means the concentration at half of the fitted maximal effect; nearly all actives have a fitted effect of over 55% in size
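Cell growth measured by CellTiter-Glo luminescence after a minimum 48 h, 37 C compound exposure with 20 nM CPT in Tdp1-knockout DT40 cells stably expressing hTDP1, seeded 400/well; qHTS titration format.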
DT40 TDP1 no CPT = qHTS for Inhibitors of human tyrosyl-DNA phosphodiesterase 1 (TDP1): qHTS in cells in absence of CPT. 420,000 compounds, 15% hits. DT40 Tdp1-/- hTDP1 cells, no CPT, ATP luminescence, 48 h. Potency, µM (titrated, usually from 46.2 µM), for inactives: at the top dose activity change, negative = growth inhibition, most hits filed as inhibitors; further: potency means the concentration at half of the fitted maximal effect; nearly all actives have a fitted effect of over 55% in size
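Chicken DT40 Tdp1-/- cells stably complemented with human TDP1 were seeded at 400 cells/well with DMSO in place of 20 nM camptothecin. After compound pinning, cells grew at least 48 hr at 37 °C; viability read by CellTiter-Glo luminescence.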
* hit, by the source's call; u = inconclusive; x = no result given; [ ] = remark or other dose. This is a sample that favours compounds with a hit; in the whole collection about 19% have one here. Unless noted, the call rests on the fitted dose curve; in most records, active means well fitted curve in the direction sought with a large enough effect; inconclusive means small, poorly fitted or top-dose-only effect, or another doubt; inactive means no such curve, though single readings can be large; an effect the other way counts as inactive or inconclusive. Unless noted, on the % scale 0 is the no-effect control and ±100 the full control effect.

SMILES	ELG1 repair inh	IL-1B inflam inh	HT1080 IDH1KD tx	HT1080NT lethal	DT40 TDP1 CPT	DT40 TDP1 no CPT
COc1ccc(NC(=O)C2c3ccccc3OCC(=O)N2CC(F)(F)F)cc1 (stereo not drawn)	x	-6	14%	-4%	-1%	-10%
Cc1ccc(OCC(=O)Nc2ccccc2N2CCCC2)c(C)c1	3%	u	-4%	1%	u	29µM*
COc1cc(C2NC(=S)NC3=C2CCc2ccccc23)cc(OC)c1OC (stereo not drawn)	2%	45	0%	5%	-12%	u
CCc1ccc(NC(=O)CCS(=O)(=O)c2ccc3c(c2)n(C)c(=O)c(=O)n3C)cc1	x	x	x	x	6%	-3%
CC(C)(C)C(=O)c1c(N)[nH]c(C(=O)c2ccccc2)c1-c1ccc(C(F)(F)F)cc1	x	2	-15%	2%	u	23µM*
C=CCN1CCN(C(c2cccc(OC)c2OC)c2nnnn2CCC(C)C)CC1 (stereo not drawn)	3%	6	4%	8%	26µM*	23µM*
Cc1cccc(N2CCN(C(=O)CC(NC(=O)c3ccccc3)c3ccccc3)CC2C)c1 (stereo not drawn)	-11%	-11	9%	0%	u	29µM*
Cc1ccc(S(=O)(=O)N[C@@H](C)CO)cc1	x	-4	17%	30%	2%	0%
CCCN(CCC)C(=O)CC(c1ccccc1)c1cc(C)ccc1O (stereo not drawn)	u	-57*	u	u	u	u
COC(=O)c1ccc2nc(-c3ccc(OC)c(OC)c3)c(CC3CCCCC3)n2c1	x	28	-9%	-15%	u	18µM*
S=C(NCc1ccco1)Nc1cc(Cl)c(Cl)cc1Cl	-8%	-52*	u	u	u	u
COC(=O)c1ccc(-c2ccc(/C=N/N3C(=O)C4C5C=CC(CC5)C4C3=O)o2)cc1 (stereo not drawn)	u	2	20%	21%	0%	-28%
CC(c1ccccc1)C(OC(=O)c1cccc([N+](=O)[O-])c1C(=O)O)c1ccccc1 (stereo not drawn)	x	-4	1%	-10%	6%	-4%
O=C(Nc1ccccc1)N1CCC2(CC1)CCN(S(=O)(=O)c1ccccc1)CC2	x	x	x	x	0%	-12%
O=C(CSc1nc2c([nH]c3ccccc32)c(=O)n1-c1ccc(Cl)cc1)N1CCCCCC1	x	x	x	x	u	21µM*
CC(=O)Nc1ccc(NC(=O)c2ccc(-c3c(C)noc3C)c3ccoc23)cc1	x	-5	-25%	-1%	21µM*	u
Cn1c(=O)c2cc(NC(=O)NCCc3cccs3)ccc2n1C/C=C/c1ccccc1	x	44	-15%	-16%	u	u
CC(C)(C)C1CCC(=O)N(CCSc2ccccc2)CC1 (stereo not drawn)	u	120	-5%	-5%	u	u
COc1ccc(-c2noc(CNC(=O)CCN3C(=O)[C@H]4CC=CC[C@H]4C3=O)n2)cc1	12%	-17	-4%	0%	-16%	u
O=C(c1cc(-c2ccncc2)nc2ccccc12)N1CCOCC1	u	-2	-3%	-5%	0%	-19%
COc1ccc(/C=C\c2onc(C)c2S(=O)(=O)N2CCC(C(=O)Nc3cccc(C)c3C)CC2)cc1	x	x	x	x	u	-14%
O=C(CCC(=O)N1CCCCCC1)Nc1ccc([N+](=O)[O-])cc1	4%	33	u	6.5µM*	-1%	22%
CCOc1ccccc1/C=C(/NC(=O)c1ccccc1)C(=O)N(CC)CC	0%	-7	9%	17%	7%	11%
CCCc1ccc(Oc2cn[nH]c2-c2ccc(O)c(C)c2O)cc1	-5%	-64*	u	u	18µM*	u
CCCc1cc2c(=O)c(-c3ccccn3)coc2cc1OC	u	-8	4%[9.24 µM]	u	u	8.2µM*
Cc1ccc(Sc2cc(C)nc(-c3ccccn3)n2)cc1	u	34	u	-8%	6.5µM*	10µM*
